The AC50 is the midpoint of the concentration-response curve, whichever way the signal moves.

The results in this text go back to PubChem BioAssay (EPA / NIEHS).

The source made the active and inactive calls. Rule for the calls: active = hit-call score of the fitted dose curve at least 0.9, where 1 is the maximum; inactive = score below 0.9.

This assay in a line: ATG_BRE_CIS: Attagene CIS-FACTORIAL HepG2 Assay for human Bone Morphogenetic Protein (BMP) Response Element (BRE) (AID 2282933). The conditions noted are these: HepG2 BMP response element reporter, Attagene transcription factor profiling; actives raise or lower the signal. On the procedure: ATG_CIS is a cell-based, multiplexed-readout assay that uses HepG2, a human liver cell line, with measurements taken at 24 hours after chemical dosing in a 24-well plate.ATG_BRE_CIS is one of 52 assay component(s) measured or calculated from the ATG_CIS assay. It is designed to make measurements of mRNA induction, a form of inducible reporter, as detected with fluorescence intensity signals by Reverse transcription polymerase chain reaction (RT-PCR) and Capillary electrophoresis technology.Data from the assay component ATG_BRE_CIS was analyzed into 1 assay endpoint. This assay endpoint, ATG_BRE_CIS, was analyzed with bidirectional fitting relative to DMSO as the negative control and baseline of activity. Using a type of inducible reporter, measures of mRNA for gain or loss-of-signal activity can be used to understand the reporter gene at the transcription factor-level as they relate to the gene SMAD1. Furthermore, this assay endpoint can be referred to as a primary readout, because this assay has produced multiple assay endpoints where this one serves a reporter gene function. To generalize the intended target to other relatable targets, this assay endpoint is annotated to the dna binding intended target family, where the subfamily is Smad protein.
Human liver HepG2 cells are transiently transfected with multiple reporter transcription units (MRTUs) in 6-well plates using FuGene 6 reagent (Roche; 3 ml FuGene/1 mg DNA). The MRTU constructs are regulated by a cis-regulating element (promoter). […] A major difference between the CIS and TRANS system is that in CIS activities of endogenous TFs are measured, whereas the TRANS assay evaluates changes in activities of exogenous, chimeric NR-Gal4 proteins. […] At the end of 24 hour incubation, total RNA was isolated using TriZol reagent (Invitrogen). The isolated RNA is then reverse-transcribed using oligo(dT) primer and Mo-MLV reverse transcriptase (Invitrogen) with DNAse I (Ambion) treatment for 30 min. The one-tenth of the produced cDNA was amplified by PCR using Taq DNA polymerase (Invitrogen) and two reporter sequence-specific primers. The PCR products were fluorescently labeled by primer extension with 6-arboxyfluorescein (6-FAM) 5'-labeled reporter sequence-specific primer (2 min at 95 C, 20 s at 68 C and 10 min at 72 C) and these products were digested with 5U of HpaI (New England Biolabs) for 2h at 37 C. The fragments were purified using Qiaquick PCR columns (Qiagen), analyzed on an ABI 3130xL genetic analyzer (Applied Biosystems) with peak positions identified by using a set of X-rhodamine (ROX)-labeled MapMarker1000 molecular weight standards (BioVentures). The raw capillary electrophoresis data was processed using Attagraph software (Attagene).
Turning to `Clc1cccnc1`, the result was inactive.

As to `CCC(=O)C1CC(C(C)C)CC=C1C` (stereo not given), the outcome was inactive.

As for `CCCCOCC(C)O` (stereo not given), the molecule was classed as inactive.

On to `COC(=O)C=Cc1ccccc1`, for which the result was inactive.

As for `Nc1ccc(C(=O)O)cc1`, the call was inactive.

Regarding `COCC(=O)O`, the molecule was classed as inactive.

As to `CC1CCC(C(C)(C)S)C(=O)C1` (stereo not given), the molecule was classed as inactive.

Regarding `Nc1ccc(O)c([N+](=O)[O-])c1`, the result was inactive.

As to `CCCCc1ccc(Cl)cc1`, the result was inactive.

For the molecule `CCCC/C=C/C=C\C=O`, the result was inactive.

With `CC(=O)CC(=O)Nc1ccccc1C`, the molecule was classed as inactive.

Regarding `CC(C)(C)NC(=O)[C@H]1CC[C@H]2[C@@H]3CC[C@H]4NC(=O)C=C[C@]4(C)[C@H]3CC[C@]12C`, the outcome was inactive.

On to `Nc1ccnc(=O)[nH]1`, for which the molecule was classed as inactive.

For the molecule `O=C1c2ccccc2C(=O)c2cc(S(=O)(=O)O)ccc21`, the molecule was called inactive.

For the molecule `C=C1C[C@H]2[C@@H]3C=C(C)C4=CC(=O)CC[C@]4(C)[C@H]3CC[C@]2(C)[C@@]1(OC(C)=O)C(C)=O`, the result was inactive.

Turning to `CCCCCCCCCC[N+](C)(CCCCCCCCCC)CCC[Si](OC)(OC)OC`, the molecule was called inactive.

`CC=C(C)C=CC=C(C)C`: the call was inactive.

As for `N#Cc1ccc(C2CCCc3cncn32)cc1` (stereo not given), the result was inactive.

Turning to `CC(C)CCCCCOC(=O)CS`, the result was inactive.

Take `C=CCCCCCCCCO`: the call was inactive.

Regarding `CC(=O)OC(C)c1ccccc1` (stereo not given), the molecule was classed as inactive.

Consider `CC(=O)c1ccccc1O`, for which the molecule was called inactive.

With `COC(=O)c1ccc(C(=O)OC)c(C(=O)OC)c1`, the result was inactive.

As for `COC(=O)CC(C)CCC=C(C)C` (stereo not given), the molecule was called inactive.

`Oc1ccc(-c2ccccc2)c(Cl)c1`: the AC50 was 33.4 µM (active).

On to `Nc1ccc(Cl)c(N)c1`, for which the molecule was called inactive.

Take `Cc1ccc(C)c(OCCCC(C)(C)C(=O)O)c1`: the call was inactive.

As for `O=C(Cl)c1ccc(C(=O)Cl)cc1`, the molecule was classed as inactive.

Regarding `O=C1CCCCC1C1CCCCC1` (stereo not given), the molecule was classed as inactive.

Regarding `CC1CC(=O)CC(C)(C)C1` (stereo not given), the molecule was classed as inactive.

As for `CC(C)C(=O)OCCOc1ccccc1`, the call was inactive.

Consider `Clc1cc(Cl)c(Cl)c(Cl)c1Cl`, for which the molecule was called inactive.

Consider `CCCCOC(=O)CCC(C)=O`, for which the molecule was classed as inactive.

Consider `O=C(Oc1ccccc1)c1ccccc1C(=O)Oc1ccccc1`, for which the result was inactive.

In the case of `CC1CCC(=O)C1=O` (stereo not given), the outcome was inactive.

Take `CC(CCC(=O)O)(c1ccc(O)cc1)c1ccc(O)cc1`: the molecule was classed as inactive.

Regarding `CCCCNS(=O)(=O)c1ccccc1`, the molecule was classed as inactive.

On to `Oc1c(Cl)cc(Cl)c(Cl)c1Cl`, for which the concentration at half-maximal activity (AC50) is 100 µM (active).

For `C=C(C)C(=O)OCC(O)COc1ccc(C(C)(C)c2ccc(OCC(O)COC(=O)C(=C)C)cc2)cc1` (stereo not given), the AC50 is 24.8 µM (active).

In the case of `O=C(Nc1ccccc1)c1cc(Cl)ccc1O`, the AC50 is 3.15 µM (active).
